The values that follow come from PubChem BioAssay (EPA / NIEHS).

Inconclusive results are not listed. Activity calls are given as the source filed them. Rule for the calls: active = hit-call score of the fitted dose curve at least 0.9, where 1 is the maximum; inconclusive = response in the unintended direction; inactive = score below 0.9.

A short description of the experiment: CCTE_Harrill_HTTr_CellCount_MCF7: CCTE's Cell Proliferation Assessment for the High-Throughput Transcriptomics (HTTr) Platform, Harrill Lab (AID 2284012).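 Note: cells exposed to compound for six hours; intended direction is loss of nuclei count meaning fewer cells.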 An excerpt: This is a cell-based assay that evaluates cell viability and cell growth using high content imaging to count the number of Hoechst-labeled nuclei that are present in an assay well in 384-well format.This is a cell-based assay that evaluates cell viability and cell growth in MCF-7 cells. This was part of a full screening experiment. High content imaging is used to count the number of Hoechst-labeled nuclei that are present in an assay well in 384-well format.The assay component endpoint CCTE_Harrill_HTTr_CellCount_MCF7 was analyzed with bidirectional fitting relation to DMSO as the negative control and baseline of activity. Using a type of viability reporter, loss-of-signal activity can be used to understand changes in cell count. To generalize the intended target to other relatable targets, this assay endpoint is annotated to cell cycle, where the subfamily is cell count.
Chemicals were tested in MCF7 cells in an eight point dilution series with a six hour exposure duration.
As to `CC(C)[C@@H](C(=O)O[C@@H](C#N)c1cccc(Oc2ccccc2)c1)c1ccc(Cl)cc1`, the call was inactive.

Regarding `CCCCc1c(C)nc(NCC)nc1OS(=O)(=O)N(C)C`, the call was inactive. The same measure for `CN1C(=O)CCS(=O)(=O)C1c1ccc(Cl)cc1` (stereo not given): “inactive”. As for `O=C(CCl)c1ccccc1`, the call was inactive. The same measure for `CC(=O)c1cc2c(cc1C)C(C)(C)C(C)CC2(C)C` (stereo not given): “inactive”. In the case of `[Cd+2].[Cl-].[Cl-]` it was “inactive”; in that of `CCCCC(CC)COC(=O)c1cc(Br)c(Br)c(Br)c1Br` (stereo not given), “inactive”; in that of `C[C@]12CC[C@H]3[C@@H](CC[C@@]45O[C@@H]4C(O)=C(C#N)C[C@]35C)[C@@H]1CC[C@@H]2O`, “inactive”. As for `CCOC(=O)NC(=S)Nc1ccccc1NC(=S)NC(=O)OCC`, the result was inactive. With `Cc1cccc2sc3nncn3c12`, the outcome was inactive. The same measure for `ClC=C(Cl)CCl`: “inactive”; for `O=C(O)CCCc1ccc(N(CCCl)CCCl)cc1`: “inactive”; for `CC(C)CCCCCCCOC(=O)c1ccccc1C(=O)OCCCCCCCC(C)C`: “inactive”. The same measure for `Cl`: “inactive”. For the molecule `COc1ccc(CO)cc1`, the call was inactive. For the molecule `CCCCOC(=O)N(C)SN(C)C(=O)Oc1cccc2c1OC(C)(C)C2`, the outcome was inactive.

On to `O=C1C=CC(=O)C=C1`, for which the call was inactive. In the case of `COP(=S)(Oc1cc(Cl)c(Br)cc1Cl)c1ccccc1` (stereo not given) it was “inactive”. The same measure for `CCCCc1c(C)nc(NCC)[nH]c1=O`: “inactive”; for `COc1ccc2c3c1O[C@H]1[C@@H](O)C=C[C@H]4[C@@H](C2)N(C)CC[C@@]341`: “inactive”; for `c1cc(OCC2CO2)ccc1Cc1ccc(OCC2CO2)cc1` (stereo not given): “inactive”.

With `CC(C)(C)C(O)C(Oc1ccc(-c2ccccc2)cc1)n1cncn1` (stereo not given), the molecule was called inactive.

Take `Nc1ccc(Cl)c(Cl)c1`: the result was inactive.

As for `CC(N)=S`, the outcome was inactive.

For `CC(C)(C)C(=O)CCl`, the call was inactive.

For `[Cl-].[Cl-].[Cl-].[Fe+3]`, the outcome was inactive.

In the case of `COCCOC(C)=O`, the call was inactive. In the case of `[Cl][Sb]([Cl])[Cl]` it was “inactive”; in that of `O=S(=O)(O)O`, “inactive”; in that of `FC(F)(F)c1ccc(OCCCOc2c(Cl)cc(OCC=C(Cl)Cl)cc2Cl)nc1`, “inactive”. In the case of `N#CCCCCC#N` it was “inactive”; in that of `N#Cc1sc2c(=O)c3ccccc3c(=O)c=2sc1C#N`, “inactive”. Turning to `Cc1ccc2cc(C)ccc2c1`, the call was inactive.

In the case of `O=[N+]([O-])O`, the molecule was called inactive. The same measure for `CCOP(=S)(OCC)Oc1cnc2ccccc2n1`: “inactive”; for `CN(C)C(=O)C(c1ccccc1)c1ccccc1`: “inactive”. The same measure for `C=COCCCl`: “inactive”; for `CCOC(=O)COc1ccc(Cl)cc1Cl`: “inactive”. With `COC(=O)c1ccccc1S(=O)(=O)NC(=O)Nc1nc(C)cc(C)n1`, the result was inactive. The same measure for `OC(c1ccc(F)cc1)(c1cncnc1)c1ccccc1Cl` (stereo not given): “inactive”.
